Test results taken from PubChem BioAssay (Tox21).
Several values for one entry are separate records, joined by “and”; a condition that tells them apart may be missing. Identical values can stand only once. Records with an inconclusive call do not appear. Where a call stands in place of a potency, no number is given. A number with no mark means an inactive call. Activity calls are given as the source filed them. Unless noted, the call rests on the fitted dose curve; in most records, active means well fitted curve in the direction sought with a large enough effect in the repeat runs; inconclusive means weak or mixed curves; inactive means no such curve, though single readings can be large; an effect the other way counts as inactive or inconclusive.

How the values were obtained:
[1] = qHTS assay to identify small molecule agonists of the peroxisome proliferator-activated receptor delta (PPARd) signaling pathway - cell viability counter screen (AID 743211); further: nearly all actives have a fitted effect of over 55% in size; further: potency means the concentration at half of the fitted maximal effect
How it was run: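 Viability was measured as CellTiter-Glo luminescence (30 min, room temperature) in the same wells as the beta-lactamase readout. GeneBLAzer PPARd UAS-bla HEK293H cells received compound after 5 h plating and were incubated 17 h at 37 C.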

[2] = qHTS assay to identify small molecule antagonists of the peroxisome proliferator-activated receptor delta (PPARd) signaling pathway - cell viability counter screen (AID 743213); further: nearly all actives have a fitted effect of over 50% in size; further: potency means the concentration at half of the fitted maximal effect
How it was run: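 HEK293H PPARd UAS-bla cells, 5 h pre-incubation, compound + L165041 300 nM final, 17 h 37 C; B/G FRET substrate 2 h RT; then CellTiter-Glo 30 min RT, luminescence.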

[3] = molecular target: Bile acid receptor (Homo sapiens) (UniProt Q96RI1); test: qHTS assay to identify small molecule antagonists of the farnesoid-X-receptor (FXR) signaling pathway (AID 743217; active means well fitted inhibition curve with a large enough effect in the signal ratio in the repeat runs, not every such curve was filed as active; the % refers to the signal ratio)
Chain of Bile acid receptor (Homo sapiens) (Q96RI1 whole entry, looked up): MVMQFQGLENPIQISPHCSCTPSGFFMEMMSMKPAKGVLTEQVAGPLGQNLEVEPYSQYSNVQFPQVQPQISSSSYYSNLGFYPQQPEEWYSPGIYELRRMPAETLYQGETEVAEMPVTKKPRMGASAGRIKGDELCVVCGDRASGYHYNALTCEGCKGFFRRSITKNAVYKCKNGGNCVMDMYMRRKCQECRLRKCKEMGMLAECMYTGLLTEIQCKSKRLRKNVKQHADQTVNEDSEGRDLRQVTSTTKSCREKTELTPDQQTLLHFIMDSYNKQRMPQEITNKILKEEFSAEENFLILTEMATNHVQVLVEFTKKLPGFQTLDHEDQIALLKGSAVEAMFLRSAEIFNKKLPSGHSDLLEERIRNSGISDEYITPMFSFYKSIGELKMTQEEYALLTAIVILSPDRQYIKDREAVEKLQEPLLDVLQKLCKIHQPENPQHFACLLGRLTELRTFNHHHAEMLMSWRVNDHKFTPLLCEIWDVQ
How it was run: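 FRET fluorescence after 2 h room-temperature LiveBLAzer loading gives the readout. Prior step: FXR-bla HEK 293T cells, seeded and incubated 5 h, received test compounds plus 50 uM final CDCA for 16 h at 37 °C.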

[4] = qHTS assay to identify small molecule agonists of the farnesoid-X-receptor (FXR) signaling pathway - cell viability counter screen (AID 743218); further: nearly all actives have a fitted effect of over 45% in size; further: potency means the concentration at half of the fitted maximal effect
How it was run: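 Readout: CellTiter-Glo luminescence, 30 min RT, multiplexed after the FXR-bla FRET reading. HEK 293T FXR-UAS-bla cells received compound 5 h post-plating and were incubated 16 h at 37 C.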

[5] = qHTS assay to identify small molecule antagonists of the farnesoid-X-receptor (FXR) signaling pathway - cell viability counter screen (AID 743221; active means well fitted cell-killing curve with a large enough effect in the repeat runs, not every such curve was filed as active; further: nearly all actives have a fitted effect of over 50% in size; further: potency means the concentration at half of the fitted maximal effect)
How it was run: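 Cytotoxicity counter screen run in the FXR-bla reporter wells: HEK 293T cells exposed to compound with 50 uM (final) chenodeoxycholic acid for 16 h, 37 C, then viability measured by CellTiter-Glo luminescence after 30 min, room temperature.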

[6] = molecular target: Vitamin D3 receptor (Homo sapiens) (UniProt P11473); test: qHTS assay to identify small molecule antagonists of the vitamin D receptor (VDR) signaling pathway (AID 743223; active means well fitted inhibition curve with a large enough effect in the signal ratio in the repeat runs, not every such curve was filed as active; the % refers to the signal ratio; further: potency means the concentration at half of the fitted maximal effect)
Chain of Vitamin D3 receptor (Homo sapiens) (P11473 whole entry, looked up): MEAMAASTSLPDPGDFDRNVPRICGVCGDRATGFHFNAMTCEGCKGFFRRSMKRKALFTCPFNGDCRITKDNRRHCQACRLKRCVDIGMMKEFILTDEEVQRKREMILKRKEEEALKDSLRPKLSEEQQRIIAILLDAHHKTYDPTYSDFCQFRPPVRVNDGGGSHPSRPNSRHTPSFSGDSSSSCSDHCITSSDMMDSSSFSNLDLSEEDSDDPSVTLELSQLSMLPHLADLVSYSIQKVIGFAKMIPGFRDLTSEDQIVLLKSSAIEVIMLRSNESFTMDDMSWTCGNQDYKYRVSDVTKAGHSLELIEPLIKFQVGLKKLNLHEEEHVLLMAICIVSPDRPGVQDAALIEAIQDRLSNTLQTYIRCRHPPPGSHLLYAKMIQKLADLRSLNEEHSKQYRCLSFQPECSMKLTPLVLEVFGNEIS
How it was run: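 Antagonist mode: compound added to VDR-bla cells alongside agonist 1alpha,25-dihydroxyvitamin D3 (3 nM final), incubation 16 h at 37C. Read-out is LiveBLAzer FRET fluorescence, 2 h at room temperature.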

[7] = molecular target: Peroxisome proliferator-activated receptor delta (Homo sapiens) (UniProt Q03181); test: qHTS assay to identify small molecule agonists of the peroxisome proliferator-activated receptor delta (PPARd) signaling pathway (AID 743212; calls by dose curve)
Chain of Peroxisome proliferator-activated receptor delta (Homo sapiens) (Q03181 whole entry, looked up): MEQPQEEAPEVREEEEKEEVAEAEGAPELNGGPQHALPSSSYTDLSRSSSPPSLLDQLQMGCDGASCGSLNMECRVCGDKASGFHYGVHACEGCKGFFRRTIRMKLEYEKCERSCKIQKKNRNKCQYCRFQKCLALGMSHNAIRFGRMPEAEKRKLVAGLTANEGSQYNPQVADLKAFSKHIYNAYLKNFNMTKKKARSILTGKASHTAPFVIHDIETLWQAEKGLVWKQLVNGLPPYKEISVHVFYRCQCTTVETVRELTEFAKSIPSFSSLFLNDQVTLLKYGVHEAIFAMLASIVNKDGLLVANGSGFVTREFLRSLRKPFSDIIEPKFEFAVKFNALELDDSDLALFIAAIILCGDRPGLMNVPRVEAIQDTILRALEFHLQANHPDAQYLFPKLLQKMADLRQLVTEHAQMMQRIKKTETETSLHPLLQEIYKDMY
How it was run: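 Tox21 library screened in GeneBLAzer PPARd UAS-bla HEK293H cells. After compound treatment at 37 C, a FRET-based beta-lactamase substrate was applied for 2 h and fluorescence recorded.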

[8] = molecular target: Peroxisome proliferator-activated receptor delta (Homo sapiens) (UniProt Q03181); test: qHTS assay to identify small molecule antagonists of the peroxisome proliferator-activated receptor delta (PPARd) signaling pathway (AID 743215; active means well fitted inhibition curve with a large enough effect in the signal ratio in the repeat runs, not every such curve was filed as active; the % refers to the signal ratio;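 further: cells stimulated with agonist L165041 at 300 nM final during compound exposure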; further: potency means the concentration at half of the fitted maximal effect)
How it was run: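 Fluorescence from cleaved LiveBLAzer B/G FRET substrate (2 h, room temperature) reports PPARd-driven beta-lactamase in HEK293H UAS-bla cells. Cells had been treated 17 h at 37 C with compound plus 300 nM final L165041.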

[9] = molecular target: Vitamin D3 receptor (Homo sapiens) (UniProt P11473); test: qHTS assay to identify small molecule agonists of the vitamin D receptor (VDR) signaling pathway (AID 743222; calls by dose curve)
How it was run: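 Following 4 h attachment at 37C, VDR-bla cells (2,000 per well) received DMSO-dissolved compounds or controls. After 16 h incubation, LiveBLAzer B/G FRET substrate was added and fluorescence read 2 h later at room temperature.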

[10] = molecular target: Bile acid receptor (Homo sapiens) (UniProt Q96RI1); test: qHTS assay to identify small molecule agonists of the farnesoid-X-receptor (FXR) signaling pathway (AID 743220; active means well fitted activation curve with a large enough effect in the signal ratio in the repeat runs, not every such curve was filed as active; the % refers to the signal ratio)
How it was run: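 FXR-UAS-bla HEK 293T cells carrying a UAS-driven beta-lactamase reporter were plated for 5 h at 37C/5% CO2, then exposed to DMSO-dissolved Tox21 10K compounds for 16 h at 37C. A LiveBLAzer B/G FRET substrate was loaded for 2 h at room temperature before fluorescence reading.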

SMILES | Potency [1] | Potency [2] | Potency [3] | Potency [4] | Potency [5] | Potency [6] | outcome [7] | Potency [8] | outcome [9] | outcome [10]
CCCBr | inactive | inactive | inactive | inactive | inactive | inactive |  |  |  | 
C#C[C@]1(O)CC[C@H]2[C@@H]3CCC4=CC(=O)CCC4=C3C=C[C@@]21CC | inactive | inactive |  |  |  |  |  |  |  | 
C[C@H](N)[C@H](O)c1ccc(O)c(O)c1 | inactive |  |  | inactive | inactive |  | inactive | inactive |  | 
C[C@@H]1C[C@@H]([C@H](O)CC2CC(=O)NC(=O)C2)C(=O)[C@@H](C)C1 | inactive | inactive | inactive | inactive |  |  |  |  |  | 
O=C(O)C(F)(F)C(F)(F)C(F)(F)C(F)(F)C(F)(F)F | inactive | inactive |  | inactive | inactive | inactive |  | inactive |  | 
N#CC(C#N)=C(C#N)C#N | inactive |  |  | inactive | inactive | inactive | inactive | inactive | inactive | 
FC(Cl)(Cl)C(F)(Cl)Cl | inactive | inactive |  | inactive | inactive | inactive |  |  | inactive | 
CCc1ccccc1N | inactive |  |  | inactive | inactive | inactive | inactive | inactive | inactive | 
CCC(C)Cl (stereo unspecified) | inactive | inactive |  | inactive | inactive | inactive |  |  | inactive | 
COC(=O)Cc1ccccc1 | inactive |  |  | inactive |  |  | inactive | inactive | inactive | 
CCCCC#N | inactive |  |  | inactive | inactive |  | inactive | inactive |  | 
C1CCNCC1 | inactive |  |  | inactive | inactive | inactive | inactive | inactive | inactive | 
CCC1(CC)C(=O)NC(=O)NC1=O | inactive |  |  | inactive | inactive | inactive | inactive | inactive |  | 
[Cl-].[Cl-].[Hg+2] | 1.73 µM (active) and 2.19 µM (active) | 2.44 µM (active) and 1.74 µM (active) |  | 2.74 µM (active) and 9.77 µM (active) | 2.18 µM (active) and 3.47 µM (active) |  |  |  |  | 
CCOC(=O)C1OC1(C)c1ccccc1 (stereo unspecified) | inactive | inactive |  | inactive | inactive |  |  |  |  | 
CCCCCCCCn1sccc1=O | 1.95 µM (active) and 2.04 µM (active) | 1.38 µM (active) and 1.82 µM (active) |  | 7.78 µM (active) and 5.13 µM (active) |  |  |  |  |  | 
C=CCc1ccccc1O | inactive | inactive | inactive | inactive | inactive | inactive |  | inactive | inactive | 
FC(F)OC(F)(F)C(F)Cl (stereo unspecified) | inactive |  |  | inactive |  | inactive | inactive | inactive |  | 
C[N+](C)(C)CCOC(=O)C(O)(c1ccccc1)c1ccccc1 | inactive |  |  |  | inactive | inactive | inactive | inactive | inactive | 

SMILES | Potency [1] | Potency [2] | Potency [3] | Potency [4] | Potency [5] | Potency [6] | outcome [7] | Potency [8] | outcome [9] | outcome [10]
O=CC=O | inactive |  |  | inactive | inactive |  | inactive | inactive |  | 
COc1ccc(C(O)(c2cncnc2)C2CC2)cc1 (stereo unspecified) | inactive | inactive | inactive | inactive | inactive |  |  |  | inactive | 
O=C1CC[C@@]2(O)[C@H]3Cc4ccc(O)c5c4[C@@]2(CCN3CC2CC2)[C@H]1O5 | inactive | inactive | inactive | inactive | inactive |  |  |  |  | 
O=C1c2ccccc2C(=O)N1SC(Cl)(Cl)Cl | 38.3 µM (active) and 6.92 µM (active) | 21.6 µM (active) and 5.49 µM (active) |  | 34.7 µM (active) |  |  |  | 19.5 µM (active) |  | inactive
CCCCCBr | inactive |  |  | inactive | inactive | inactive | inactive | inactive | inactive | 
Cc1nc2ccccc2c(=O)n1-c1ccccc1Cl | inactive | inactive |  | inactive | inactive | inactive |  |  | inactive | 
NC(=O)CF | inactive | inactive |  | inactive |  |  |  |  |  | 
C[Si](Cn1cncn1)(c1ccc(F)cc1)c1ccc(F)cc1 | inactive |  |  |  |  |  | inactive |  |  | inactive
C[CH2][Hg][S]c1ccccc1C(=O)O | 871 nM (active) and 2.11 µM (active) | 2.19 µM (active) and 1.68 µM (active) |  | 1.55 µM (active) and 2.66 µM (active) | 6.92 µM (active) and 4.22 µM (active) | 3.38 µM (active) |  |  | inactive | 
CCOC(C(=O)OCCN(C)C)(c1ccccc1)c1ccccc1 | inactive | inactive | inactive | inactive | inactive | inactive |  |  | inactive | 
Clc1ccccc1 | inactive |  |  | inactive | inactive |  | inactive |  | inactive | 
Nc1ccccc1C(=O)OCC(O)CO (stereo unspecified) | inactive | inactive |  |  | inactive | inactive |  | inactive | inactive | 
CCCCCCCCCCCC[N+](C)(C)CCOc1ccccc1 | 13.8 µM (active) and 11.9 µM (active) | 17.4 µM (active) |  | 24.6 µM (active) | 49 µM (active) |  |  |  |  | 
CCOC(=O)c1cn2nc(OP(=S)(OCC)OCC)cc2nc1C | inactive |  |  | inactive | inactive |  | inactive | inactive |  | 
O=[N+]([O-])/C=C/c1ccccc1 | 14 µM (active) and 17.4 µM (active) | 44.4 µM (active) |  | 19.8 µM (active) and 15.5 µM (active) |  | inactive |  |  | inactive | inactive
CC(C)(C)NCC(O)c1ccccc1Cl (stereo unspecified) |  | inactive |  | inactive |  |  |  |  |  | inactive
C=CCOCC1CO1 (stereo unspecified) |  | inactive |  | inactive | inactive | inactive |  |  | inactive | inactive
COCc1cnc(C2=NC(C)(C(C)C)C(=O)N2)c(C(=O)O)c1 (stereo unspecified) |  | inactive | inactive | inactive | inactive | inactive | inactive |  |  | 
